In PubChem BioAssay (NCATS):
Activity calls are given as the source filed them.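 The calls were made as follows: active = compounds whose dose series gives a full or clear partial fitted curve of increased nuclear translocation; inconclusive = weak partial curve or effect only at the top dose; inactive = no dose-dependent translocation response.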

target: Glucocorticoid receptor (Homo sapiens) (UniProt P04150); assay: GR-GFP Redistribution (AID 450); conditions: U2OS GR-GFP nuclear translocation, laser cytometry, 2 h; series mostly up to 20.6 µM
Sequence (P04150 whole entry, looked up): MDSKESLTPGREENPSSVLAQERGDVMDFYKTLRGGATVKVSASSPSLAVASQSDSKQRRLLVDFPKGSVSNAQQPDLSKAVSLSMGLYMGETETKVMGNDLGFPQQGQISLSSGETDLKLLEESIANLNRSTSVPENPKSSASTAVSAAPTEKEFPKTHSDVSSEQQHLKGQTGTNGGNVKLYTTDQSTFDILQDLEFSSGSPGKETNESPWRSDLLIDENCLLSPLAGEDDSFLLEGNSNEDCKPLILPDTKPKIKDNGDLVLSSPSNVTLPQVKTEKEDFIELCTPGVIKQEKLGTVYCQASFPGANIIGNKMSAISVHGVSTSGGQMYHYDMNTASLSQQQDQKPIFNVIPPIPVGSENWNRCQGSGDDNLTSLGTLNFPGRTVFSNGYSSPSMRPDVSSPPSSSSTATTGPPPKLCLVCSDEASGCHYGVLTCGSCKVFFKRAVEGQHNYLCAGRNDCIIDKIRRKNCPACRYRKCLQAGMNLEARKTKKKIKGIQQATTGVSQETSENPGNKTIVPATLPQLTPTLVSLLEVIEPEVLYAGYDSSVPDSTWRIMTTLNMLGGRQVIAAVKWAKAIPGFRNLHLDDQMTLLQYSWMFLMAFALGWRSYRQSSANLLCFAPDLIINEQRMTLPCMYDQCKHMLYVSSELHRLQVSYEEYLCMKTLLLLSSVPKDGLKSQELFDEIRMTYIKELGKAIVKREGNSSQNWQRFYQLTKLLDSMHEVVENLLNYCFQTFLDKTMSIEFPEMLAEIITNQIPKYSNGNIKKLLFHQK
Potency is read from the fitted curve at half-maximal effect.

Potency, inactive:
COc1ccc(C2=Nn3c(nnc3-c3ccccc3)SC2)cc1OC > 20.6 µM
Cn1c(SCC(=O)N2CCOCC2)nnc1-c1cccc(NC(=O)c2ccccc2F)c1 > 20.6 µM
CCc1nc(NCC(C)C)c(C#N)c2c1COC(C)(C)C2 > 20.6 µM
COc1ccccc1-c1cc(-c2cc(Cl)ccc2O)n[nH]1 > 20.6 µM
CCNC(=O)N(C(=O)NCC)n1c(C)nnc1C > 20.6 µM
O=C(N(c1ccccc1)c1ccccc1)n1ccnc1 > 20.6 µM
COc1ccc(CCNC2CC(C)N(C)CC2C)cc1OC (centres undefined) > 20.6 µM
COc1ccc(OCC(=O)N2CCN(C(=O)c3cccc4ccccc34)CC2)cc1 > 20.6 µM
CCOc1nc(Oc2cccc(C(=O)O)c2)nc(Oc2cccc(C(=O)O)c2)n1 > 20.6 µM
CCOC(=O)C1=C(N)n2c(s/c(=C\c3ccco3)c2=O)=C(C(=O)OC(C)C)C1c1ccco1 (centres undefined) > 20.6 µM
COc1cc(C2C(C(=O)c3cccs3)=C(O)C(=O)N2c2cc(C)on2)ccc1O (centres undefined) > 20.6 µM
COc1ccc(OC)c(C2/C(=C(\O)c3ccc4c(c3)OCCO4)C(=O)C(=O)N2CCCN(C)C)c1 (centres undefined) > 20.6 µM
CCCCOC(=O)c1[nH]c(C)c(C(=O)OC)c1C > 20.6 µM
CCc1nc2n[nH]c(N)c2c2c1CSC(C)(C)C2 > 20.6 µM
Cn1c(NCc2cccnc2)nc2c1c(=O)n(Cc1ccccc1F)c(=O)n2C > 20.6 µM
OC(CCCN1CCC(O)(c2ccc(Cl)cc2)CC1)c1ccc(F)cc1 (centres undefined) > 20.6 µM
CC(=O)Nc1cc2c(cc1Br)OCCO2 > 20.6 µM
COc1cccc(Cn2c(NCc3ccco3)nc3c2c(=O)n(C)c(=O)n3C)c1 > 20.6 µM
CCOc1cccc(NC(=O)C2CC(=O)NC(=Nc3ccccc3)S2)c1 (centres undefined) > 20.6 µM
COC(=O)/C=c1/s/c(=C(/C#N)C(=O)N2CCCCC2)n(-c2ccccc2)c1=O > 20.6 µM
CC1(C)Cc2c(sc3c2C(=O)N(c2ccccc2)C2=NCCCN23)CO1 > 20.6 µM
Cn1c(=O)c2c(nc(NCc3ccc4c(c3)OCO4)n2Cc2ccccc2F)n(C)c1=O > 20.6 µM
COc1ccccc1-n1c(=O)c2c3c(sc2n2c(SC(C)C)nnc12)CCC3 > 20.6 µM
COc1cc(C)nc(Nc2nc(C)c(C(C)=O)s2)n1 > 20.6 µM
COc1ccc2c(=O)c(-c3nc(C)cs3)coc2c1 > 20.6 µM
c1cncc(-c2nnc3sc(-c4ccco4)nn23)c1 > 20.6 µM
Cn1c(OCc2cccnc2)nc2c1c(=O)n(Cc1ccccc1)c(=O)n2C > 20.6 µM
Cn1c(SCC(=O)N2CCOCC2)nnc1-c1ccc(Cl)cc1Cl > 20.6 µM
COc1c(O)ccc2cnn(-c3ccccc3C)c(=O)c12 > 20.6 µM
CCCCOc1ccc(C(=O)N2CCCC2C(=O)O)cc1 (centres undefined) > 20.6 µM
CCN(CC)CCN1C(=O)c2ccccc2NC1c1cc(OC)c(OC)c(OC)c1 (centres undefined) > 20.6 µM
CCN(CC)CCCN1C(=O)C(=O)/C(=C(/O)c2ccc(C)cc2)C1c1ccccn1 (centres undefined) > 20.6 µM
CNc1oc(-c2ccc(Cl)cc2)nc1C#N > 20.6 µM
CN(C)CCNc1nc(-c2ccco2)c2c(c1C#N)CC(C)(C)OC2 > 20.6 µM
CCCc1cc(=O)oc2c(C)c(O)c(CN3CCCCC3)cc12 > 20.6 µM
COC(=O)C(NC(C)=O)(Nc1ccc(Br)cn1)C(F)(F)F (centres undefined) > 20.6 µM
CCOC(=O)CNS(=O)(=O)c1cc(-c2nn(C)c(=O)c3ccccc23)ccc1C > 20.6 µM
CCOC(=O)Oc1ccc2c(c1)C(C)=CC(C)(C)N2C(=O)OCC > 20.6 µM
CC(O)CNc1nc2c(c(=O)n(C)c(=O)n2C)n1CCc1ccccc1 (centres undefined) > 20.6 µM
